eIF4H inh – inhibitors of RNA binding by human eIF4H; inhibition, % at 35 µM; eIF4H fluorescence polarization binding assay; hit rate 0.94% among 290,000; Q15056;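 further: calls also rest on retests at 20 µM and on dose response follow-up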
MLLE-PAM2 inh – blocks PAM2 peptide binding to the PABP1 MLLE domain | P11940 | GST-MLLE / FITC-PAM2 fluorescence polarization | inhibition, % at 20 µM | hit rate 0.36% among 360,000; in the data active means inhibition above about 35%, passing the limit was not always enough;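 further: plate controls were DMSO wells with GST-MLLE for no effect and wells lacking GST-MLLE protein for full effect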
Target sequence (P11940 whole entry, looked up, the tested form may be a part): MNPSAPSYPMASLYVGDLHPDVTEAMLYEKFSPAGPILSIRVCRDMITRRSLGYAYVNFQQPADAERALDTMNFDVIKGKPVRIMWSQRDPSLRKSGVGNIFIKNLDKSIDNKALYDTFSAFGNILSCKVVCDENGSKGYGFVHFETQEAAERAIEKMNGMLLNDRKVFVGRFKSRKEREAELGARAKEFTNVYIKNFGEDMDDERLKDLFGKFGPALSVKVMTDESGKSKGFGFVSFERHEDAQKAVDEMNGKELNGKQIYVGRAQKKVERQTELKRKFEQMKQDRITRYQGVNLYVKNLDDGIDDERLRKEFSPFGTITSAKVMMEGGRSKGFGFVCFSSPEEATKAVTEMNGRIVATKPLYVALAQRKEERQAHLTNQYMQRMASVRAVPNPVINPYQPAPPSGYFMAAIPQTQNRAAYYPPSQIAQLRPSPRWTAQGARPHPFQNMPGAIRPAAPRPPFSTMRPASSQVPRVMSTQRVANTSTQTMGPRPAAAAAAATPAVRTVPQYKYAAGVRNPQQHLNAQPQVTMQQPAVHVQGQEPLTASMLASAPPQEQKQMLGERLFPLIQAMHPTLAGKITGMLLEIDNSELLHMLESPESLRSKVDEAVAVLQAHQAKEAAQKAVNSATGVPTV
PABP polyA inh – blocks human PABP binding to poly(A) RNA; fluorescence polarization; inhibition, % at 35 µM; hit rate 1% among 290,000;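 further: calls also rest on retests at 20 µM and on dose response follow-up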
PERK inh – blocks human PERK kinase. Q9NZJ5. CHO PERK-DD fusion, SEAP luminescence translation reporter. hit rate 0.17% among 220,000. AID 1416. inhibition, % at 5.6 µM;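 active means inhibition above the mean inhibition of all tested compounds plus 3 SD, set separately per screening campaign, cut at about 2.9% in these data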;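 further: PERK kinase domain activated by AP20187 dimerizer at 100 nM; 0% = DMSO with dimerizer and 100% = rapamycin at 8.4 µM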
eIF4E-4G inh – inhibitors of eIF4E and eIF4G interaction in translation initiation; inhibition, % at 21.7 µM; TR-FRET eIF4E-eIF4GI(517-606) binding, 2 h; hit rate 0.37% among 220,000;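 active means inhibition above about 30%, limit read from the data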;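 further: 0% = full FRET control wells and 100% = background wells lacking eIF4GI fragment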
Starred values were filed as active, the others as inactive; ? = inconclusive; · = no result given; + = active, no number; [ ] = remark or other dose. The list is not random: actives were taken first. Their share in the collection is about 1.6%. Unless noted, how the calls were made is not given here.

SMILES | eIF4H inh | MLLE-PAM2 inh | PABP polyA inh | PERK inh | eIF4E-4G inh
O=C(NC(=S)Nc1cccnc1)c1cccs1 | 4 | 39* | -2 | 1 | -5
O=C(NC12CC3CC(CC(C3)C1)C2)c1ccc(=O)oc1 | -2 | 10 | 3 | 1 | -3
Cc1ccc(NC(=O)C2C(c3ccccc3)C2(Cl)Cl)c(C)c1 (stereo not drawn) | ? | 4 | + | 1 | -7
Cc1c(Cl)c([N+](=O)[O-])nn1CCCC(=O)O | + | -2 | 74 | 0 | 6
Cc1cc(C)c(OCC(=O)OCC(=O)NNC(=O)c2ccccc2F)c(C)c1 | · | 12 | · | · | ·
Cc1cccc(C(=O)O[C@@H]2[C@H](Cc3ccccc3)NS(=O)(=O)[C@H]3C[C@@H]4C=C[C@]23O4)c1 | · | 11 | · | · | ·
COCCN(Cc1nc2ccccc2c(=O)[nH]1)C(=O)COc1c(C)cc(Cl)cc1C | · | -7 | · | · | ·
Cc1ccccc1[C@@H](NC(=O)OC(C)(C)C)C(=O)OC(C)(C)C | · | 1 | · | · | ·
COc1cccc(OC)c1C(=O)NC(=S)Nc1cc(-c2nc3ccccc3[nH]2)ccc1Cl | + | 16 | 90 | -1 | 0
CCOC(=O)C1=CNS(=O)(=O)NC1c1ccc(OC(C)=O)cc1 (stereo not drawn) | · | 3 | · | · | ·
CC1(c2ccc(OC(F)F)cc2)NC(=O)N(CC(=O)Nc2cccc(F)c2)C1=O (stereo not drawn) | -2 | 5 | 0 | · | ·
CCN(CC)c1cccc(OC2=NS(=O)(=O)c3ccccc32)c1 | 58* | -16 | 35 | 0 | 3
COCCNC(=S)N(c1ccccc1)C(C)C | 2.5* | -13 | 70 | 0 | -1
CCc1ccc(S(=O)(=O)/N=C2/C=C(Sc3ncn[nH]3)C(=O)c3ccccc32)cc1 | -3 | 46* | 3 | 0 | 32*[fluorescence artefact?]
CN1CCCN(Cc2ccccc2C(F)(F)F)CC1 | 6 | -4 | 0 | 1 | 94*
O=C1C=CC(=O)N1c1ccccc1N1C(=O)C=CC1=O | · | 44* | · | · | ·
S=C(NC1CCCCC1)N1CCn2cccc2C1c1ccncc1 (stereo not drawn) | 70* | -88 | + | 0 | -1
CC(C)(C)c1ccc(CC(=O)N2CCC2(C)C(=O)NS(=O)(=O)c2ccc(Cl)s2)cc1 (stereo not drawn) | · | 11 | · | · | ·
COC(=O)C=C1CCC2C3CCC4=CC(=O)CCC4(C)C3C(=O)CC12C (stereo not drawn) | · | 1 | · | · | ·
Cc1cc(C)cc(OCC(=O)N/N=C/c2ccco2)c1 | -7 | 4 | -4 | 0 | 1
Cn1cnnc1SCC(=O)Nc1ccc(N2CCCCC2)cc1 | · | -5 | · | · | ·
COc1cc2c3c(c1)/C(=C1/SC(NC(C)=O)=NC1=O)C(=O)N3C(C)(C)C=C2C | 18 | 37* | 8 | 0 | -7
Oc1cc(-n2cccn2)c(O)cc1-n1cccn1 | -7 | 47* | 14 | 0 | 8
CCOC(=O)c1c(C)[nH]c(C(=O)N2CCc3cc(OC)c(OC)cc3C2)c1C | · | -1 | · | · | ·
COc1ccc2c(C)cc(SCC(=O)NC3CCCCC3)nc2c1 | · | -7 | · | · | ·
SMILES | eIF4H inh | MLLE-PAM2 inh | PABP polyA inh | PERK inh | eIF4E-4G inh
COc1ccc(Sc2ccccc2CN(C)C)cc1OC | -4 | 18 | -5 | 0 | 3
O=S1(=O)CC/C(=N/Nc2ccc(C(F)(F)F)cn2)c2cc(F)ccc21 | 5 | 14 | 31 | 0 | 87*
Cc1ccc(NC(=O)CCSc2nnc(C)s2)cc1 | -1 | -23 | 45 | 2.9* | 8
Cc1ccccc1NC(=O)/C(C#N)=C\c1cc(C)n(-c2ccc(C(=O)O)cc2)c1C | ? | -14 | 40* | 1 | 5
CN(C)c1ccc(NC(=O)CSc2nnc(-c3ccco3)c(-c3ccco3)n2)cc1 | 93* | 25 | 44* | · | ·
CCc1nc2c(OCc3ccccc3C(=O)OC)cccn2c1N(C)C(=O)c1cccc(OC)c1 | · | 5 | · | · | ·
Cn1c(=O)c2c(ncn2CC(=O)Nc2cccc(S(=O)(=O)Nc3ccccc3F)c2)n(C)c1=O | -14 | 45* | 5 | 1 | 0
N#Cc1c(NC(=O)c2ccco2)sc2c1CCC2 | 74* | 17 | 49* | · | ·
CCCSC1=N/C(=C\C=C\c2ccco2)C(=O)S1 | 94* | -13 | 101* | 0 | 3
O=C(CN1CCN(c2ccc(F)cc2)CC1)Nc1ccccc1[N+](=O)[O-] | 60* | 17 | 40* | -1 | -2
CCC[C@H]1CN(c2ccccc2)C(=O)[C@@H]1CC(=O)Nc1ccc(Br)cc1 | · | 0 | · | · | ·
CC(C)c1ccc(C(=O)OCC(=O)Nc2cccc(S(=O)(=O)NC3=NCCC3)c2)cc1 | · | -18 | · | · | ·
COC/C=C/C1=CC2=CC(=O)C(C)(OC(=O)c3cnc4ccccc4n3)C(=O)C2=CN1c1ccccc1 (stereo not drawn) | 63* | · | 44* | · | 5

Assay outcomes deposited in PubChem by several laboratories.
